{
  "source": "PubChem BioAssay AID651599",
  "about": "(National Center for Advancing Translational Sciences (NCATS), 2012)",
  "note": "Results filed as inconclusive are left out. The source made the active and inactive calls. Calls follow the shape of the dose curve; as a rule, active = well fitted inhibition curve with a large enough effect; inconclusive = small, poorly fitted or top-dose-only effect; inactive = no such curve, though single readings can be large or run the other way. % is scaled to controls: 0 for no effect and ±100 for the full control effect; potency is read from the fitted curve at half-maximal effect.",
  "data": [
    {"molecular_target": "Tumor susceptibility gene 101 protein (Homo sapiens) (UniProt Q99816)", "sequence (Q99816 whole entry, looked up, the tested form may be a part)": "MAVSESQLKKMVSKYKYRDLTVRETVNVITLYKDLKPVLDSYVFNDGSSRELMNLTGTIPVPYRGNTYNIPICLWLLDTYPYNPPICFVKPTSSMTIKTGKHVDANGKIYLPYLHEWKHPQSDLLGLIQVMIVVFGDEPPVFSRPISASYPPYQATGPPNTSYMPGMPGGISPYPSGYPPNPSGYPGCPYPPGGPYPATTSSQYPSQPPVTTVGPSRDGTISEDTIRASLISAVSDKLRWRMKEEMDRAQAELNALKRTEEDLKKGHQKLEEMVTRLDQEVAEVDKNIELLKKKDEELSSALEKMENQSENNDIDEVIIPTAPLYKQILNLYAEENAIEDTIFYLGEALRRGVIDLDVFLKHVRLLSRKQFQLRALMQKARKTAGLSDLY", "test": "qHTS Assay for Iinhibitors of HIV-1 Budding by Blocking the Interaction of PTAP/TSG101: Hit Validation in TR assay", "conditions": "Tsg101 binding domain + Texas Red-labeled PTAP peptide, fluorescence polarization, 20 min; series mostly up to 57.5 µM; activity change, negative = inhibition: at the top concentration", "source_text": "Stages of the HIV-1 replication cycle, specifically virus assembly and release, provide underexploited targets for the development of novel antiviral inhibitors. The late stages of HIV-1 replication are mediated by the Gag precursor protein, Pr55Gag. Expression of Pr55Gag is both necessary and sufficient for the production of virus-like particles from Gag-expressing cells. The Gag protein hijacks key host proteins involved in endocytic machinery of the host cell to promote endosomal processing and viral budding. The budding process requires a direct interaction between a […] (PTAP) motif in the p6 domain of Gag and the cellular endosomal sorting protein known as Tsg101. In this way, the Gag PTAP motif promotes the host cells to recruit viral particles to the plasma membrane where the new viral particles are released, effectively turning the host cells into viral factories. A fluorescence anisotropy assay has been developed to quantitatively measure the PTAP-Tsg101 interaction which can be used to screen for inhibitors of this interaction.\nThis hit validation assay is similar to the primary assay but uses the Texas Red label instead of FITC.\nNIH Molecular Libraries Probe Production Network [MLPCN]\nNIH Chemical Genomics Center [NCGC]\nPI Name: Dr. Eric Freed, NCI\nTwo uL of the Tsg101 binding domain in buffer (10 mM HEPES pH 7.5; 0.15 M NaCl, 0.01% Tween 20; 3 mM EDTA;0.1 mM TCEP) was dispensed into Greiner black MB 1536-well plates (final concentration 10 uM). Then, 23 nL of compounds or DMSO were delivered to each well using a pin tool. Finally, 2 uL of a TR-labeled peptide containing the PTAP motif (1) in the same buffer was dispensed (50 nM final concentration) and the binding was allowed to proceed for 20 min. at r.t. Fluorescent polarization was determined using TR excitation and polarized emission filters on a Perkin Elmer Viewlux.\nKeywords: Tsg101, PTAP, Gag, HIV, fluorescent polarization, MLSMR, MLPCN, NIH Roadmap, qHTS, NCGC", "values": [
      {"smiles": "CN1/C(=C\\C=C2C(=O)NC(=S)NC2=O)C(C)(C)c2ccccc21", "activity change, negative = inhibition": "17% (inactive)"},
      {"smiles": "CC(C)C[C@H]1C(=O)N2CCC[C@H]2[C@]2(O)O[C@](NC(=O)[C@@H]3C=C4c5cccc6[nH]cc(c56)C[C@H]4N(C)C3)(C(C)C)C(=O)N12", "activity change, negative = inhibition": "23.6% (inactive)"},
      {"smiles": "Nc1ccc2ccc3cccc[n+]3c2c1", "Potency": "16.3 µM (active)"},
      {"smiles": "N#CCN1CCN(c2ccc(C(F)(F)F)cc2)CC1", "activity change, negative = inhibition": "-12.3% (inactive)"},
      {"smiles": "COc1ccc(N2C(=O)NC(=O)/C(=C\\c3cn(C)c4ccccc34)C2=O)cc1", "activity change, negative = inhibition": "-82.3% (inactive)"},
      {"smiles": "Cc1cc(N2CCCC2)ccc1C=C(C#N)C#N", "activity change, negative = inhibition": "61.5% (inactive)"},
      {"smiles": "COc1cccc2c1C(=O)c1c(O)c3c(c(O)c1C2=O)CC(O)(C(C)=NO)CC3OC1CC(N)C(O)C(C)O1", "note": "(stereo unspecified)", "activity change, negative = inhibition": "-4.88% (inactive)"},
      {"smiles": "C=CCN1CCC2(C)c3cc(O)ccc3CC1C2C", "note": "(stereo unspecified)", "activity change, negative = inhibition": "-6.86% (inactive)"},
      {"smiles": "CN1Cc2c(c(C#N)c(N)n(C)c2=S)CC1(C)C", "activity change, negative = inhibition": "24.8% (inactive)"},
      {"smiles": "Nc1cc2nc3ccccc3nc2cc1N", "activity change, negative = inhibition": "-20.2% (inactive)"},
      {"smiles": "CCN(CC)c1ccc(N=Cc2c(O)n(-c3ccc(OC)cc3)c(=O)[nH]c2=O)cc1", "activity change, negative = inhibition": "2.78% (inactive)"},
      {"smiles": "CCOC(=O)c1c(/N=C/c2c(O)n(-c3ccccc3F)c(=S)[nH]c2=O)sc2c1CCCC2", "activity change, negative = inhibition": "-9.37% (inactive)"},
      {"smiles": "CCN(CC)C(=O)Cn1cc(C=C2C(=O)N(C)C(=O)N(C)C2=O)c2ccccc21", "activity change, negative = inhibition": "-8.32% (inactive)"},
      {"smiles": "C#CCN1C(=O)S/C(=C\\c2ccc(N3CCOCC3)cc2C)C1=O", "activity change, negative = inhibition": "-9.29% (inactive)"},
      {"smiles": "N#CC(C#N)=Cc1ccc(-c2ccccc2F)o1", "activity change, negative = inhibition": "-14.9% (inactive)"},
      {"smiles": "CC1=C[C@@H]2c3cccc4[nH]cc(c34)C[C@H]2N(C)C1", "activity change, negative = inhibition": "-10.5% (inactive)"},
      {"smiles": "CN1CC=C2C(C#N)=C(N)C(C#N)(C#N)C(c3ccncc3)C2C1", "note": "(stereo unspecified)", "activity change, negative = inhibition": "-13.5% (inactive)"},
      {"smiles": "O=C1NC(=O)N(c2ccc(F)cc2)C(=O)/C1=C/c1ccc2c(c1)CCCN2Cc1ccccc1", "activity change, negative = inhibition": "2.12% (inactive)"},
      {"smiles": "O=[N+]([O-])c1ccc(NCc2ccccc2)c2nonc12", "activity change, negative = inhibition": "-2.23% (inactive)"},
      {"smiles": "CN1CCN(c2ccc([N+](=O)[O-])c3no[n+]([O-])c23)CC1", "activity change, negative = inhibition": "-24.5% (inactive)"},
      {"smiles": "O=c1cc(C(F)(F)F)c2cc3c4c(c2o1)CCCN4CCC3", "activity change, negative = inhibition": "12.3% (inactive)"},
      {"smiles": "CCOC(=O)C1CCCN(c2ccc([N+](=O)[O-])c3nonc23)C1", "note": "(stereo unspecified)", "activity change, negative = inhibition": "-2.58% (inactive)"},
      {"smiles": "CCOC(=O)[C@]1(C#N)[C@@H]2C=CC(C(C)=O)=CN2[C@@H](C(N)=O)[C@@H]1c1ccsc1", "activity change, negative = inhibition": "54.4% (inactive)"},
      {"smiles": "CC(C)C[C@H]1C(=O)N2CCCC2[C@]2(O)O[C@](NC(=O)[C@@H]3C=C4c5cccc6[nH]cc(c56)CC4N(C)C3)(C(C)C)C(=O)N12", "note": "(stereo partly specified)", "activity change, negative = inhibition": "11.2% (inactive)"},
      {"smiles": "CC1=NCCc2c1[nH]c1cc(O)ccc21", "activity change, negative = inhibition": "14.7% (inactive)"},
      {"smiles": "Nc1ccc2nonc2c1[N+](=O)[O-]", "activity change, negative = inhibition": "-5.71% (inactive)"}
    ]}
  ]
}
